Calls of active or inactive are those of the source. Rule for the calls: active = hit-call score of the fitted dose curve at least 0.9, where 1 is the maximum; inactive = score below 0.9.
Key:
[1] = read-out: Human Leukocyte Antigen - DR isotype (HLADR), HLA-DRA (gene 3122); assay: BSK_CASM3C_HLADR: BioMAP Diversity Plus: CASM3C Assay for Human Leukocyte Antigen - DR isotype (HLADR) Biomarker Activity (AID 2283043); settings: primary human coronary artery smooth muscle cells; actives raise or lower the signal;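 note: cell-surface HLA-DR protein level quantified by ELISA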
[2] = read-out: Macrophage colony-stimulating factor (MCSF), CSF1 (gene 1435); assay: BSK_CASM3C_MCSF: BioMAP Diversity Plus: CASM3C Assay for Macrophage colony-stimulating factor (MCSF) Biomarker Activity (AID 2283044); settings: primary human coronary artery smooth muscle cells; actives raise or lower the signal;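 note: M-CSF protein amount quantified by ELISA after 24 h exposure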
[3] = read-out: Low-density lipoprotein receptor (LDLR), LDLR (gene 3949); assay: BSK_CASM3C_LDLR: BioMAP Diversity Plus: CASM3C Assay for Low-density lipoprotein receptor (LDLR) Biomarker Activity (AID 2283045); settings: primary human coronary artery smooth muscle cells; actives raise or lower the signal;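 note: LDLR protein level on the cell surface quantified by ELISA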
[4] = read-out: Monocyte Chemoattractant Protein-1 (MCP1), CCL2 (gene 6347); assay: BSK_CASM3C_MCP1: BioMAP Diversity Plus: CASM3C Assay for Monocyte Chemoattractant Protein-1 (MCP1) Biomarker Activity (AID 2283046); settings: primary human coronary artery smooth muscle cells; actives raise or lower the signal;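 note: MCP-1 level quantified by ELISA 24 h after dosing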
[5] = BSK_CASM3C_Proliferation: Cell Proliferation Assessment in the BioMAP Diversity Plus: CASM3C Assay (AID 2283047); settings: primary human coronary artery smooth muscle cells;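 note: sulforhodamine B total protein stain as relative cell number at 560 nm; sub-confluent cells exposed 48 h before staining; fitted both ways against DMSO so gain or loss of cell number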
[6] = read-out: Monokine induced gamma interferon (MIG), CXCL9 (gene 4283); assay: BSK_CASM3C_MIG: BioMAP Diversity Plus: CASM3C Assay for Monokine induced gamma interferon (MIG) Biomarker Activity (AID 2283048); settings: primary human coronary artery smooth muscle cells; actives raise or lower the signal;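 note: MIG protein level measured by ELISA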
[7] = read-out: serum amyloid A (SAA), SAA1 (gene 6288); assay: BSK_CASM3C_SAA: BioMAP Diversity Plus: CASM3C Assay for serum amyloid A (SAA) Biomarker Activity (AID 2283049); settings: primary human coronary artery smooth muscle cells; actives raise or lower the signal;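 note: SAA protein level quantified by ELISA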
[8] = BSK_CASM3C_SRB: Viability Assessment in the BioMAP Diversity Plus: CASM3C Assay (AID 2283050); settings: primary human coronary artery smooth muscle cells;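 note: cells exposed to compound for 24 h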
[9] = read-out: Thrombomodulin, THBD (gene 7056); assay: BSK_CASM3C_Thrombomodulin: BioMAP Diversity Plus: CASM3C Assay for Thrombomodulin Biomarker Activity (AID 2283051); settings: primary human coronary artery smooth muscle cells; actives raise or lower the signal;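 note: thrombomodulin protein level measured by ELISA 24 h after dosing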
[10] = read-out: Tissue Factor, F3 (gene 2152); assay: BSK_CASM3C_TissueFactor: BioMAP Diversity Plus: CASM3C Assay for Tissue Factor Biomarker Activity (AID 2283052); settings: primary human coronary artery smooth muscle cells; actives raise or lower the signal;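 note: cell surface tissue factor protein level read by ELISA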
[11] = read-out: Interferon-gamma inducible Protein 10 (IP10), CXCL10 (gene 3627); assay: BSK_hDFCGF_IP10: BioMAP Diversity Plus: hDFCGF Assay for Interferon-gamma inducible Protein 10 (IP10) Biomarker Activity (AID 2283053); settings: primary human foreskin fibroblasts; actives raise or lower the signal
Procedure, shortened: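 IP-10 levels, quantified by ELISA, are taken from human foreskin fibroblast cultures 24 h after chemical treatment, with DMSO serving as negative control and baseline for bidirectional analysis.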

[12] = read-out: Urokinase-type plasminogen activator receptor (uPAR), PLAUR (gene 5329); assay: BSK_CASM3C_uPAR: BioMAP Diversity Plus: CASM3C Assay for Urokinase-type plasminogen activator receptor (uPAR) Biomarker Activity (AID 2283054); settings: primary human coronary artery smooth muscle cells; actives raise or lower the signal;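 note: cell-surface uPAR protein level quantified by ELISA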
[13] = read-out: Vascular cell adhesion molecule 1 (VCAM1), VCAM1 (gene 7412); assay: BSK_CASM3C_VCAM1: BioMAP Diversity Plus: CASM3C Assay for Vascular cell adhesion molecule 1 (VCAM1) Biomarker Activity (AID 2283055); settings: primary human coronary artery smooth muscle cells; actives raise or lower the signal;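 note: VCAM-1 protein level quantified by ELISA on the cells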
[14] = read-out: Collagen III, COL3A1 (gene 1281); assay: BSK_hDFCGF_CollagenIII: BioMAP Diversity Plus: hDFCGF Assay for Collagen III Biomarker Activity (AID 2283056); settings: primary human foreskin fibroblasts; actives raise or lower the signal
Procedure, shortened: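 Human foreskin fibroblast primary cultures sampled 24 h after dosing; Collagen III quantified by ELISA. Signal fitted bidirectionally against DMSO baseline.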

[15] = read-out: Epidermal growth factor receptor (EGFR), EGFR (gene 1956); assay: BSK_hDFCGF_EGFR: BioMAP Diversity Plus: hDFCGF Assay for Epidermal growth factor receptor (EGFR) Biomarker Activity (AID 2283057); settings: primary human foreskin fibroblasts; actives raise or lower the signal
Procedure, shortened: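 Measured by ELISA: EGFR levels on primary human foreskin fibroblasts 24 h after chemical treatment, analysed relative to DMSO with bidirectional fitting.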

[16] = read-out: Interleukin-8 (IL8), CXCL8 (gene 3576); assay: BSK_hDFCGF_IL8: BioMAP Diversity Plus: hDFCGF Assay for Interleukin-8 (IL8) Biomarker Activity (AID 2283058); settings: primary human foreskin fibroblasts; actives raise or lower the signal
Procedure, shortened: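 Primary human foreskin fibroblasts (hDFCGF system) dosed with chemical; IL-8 measured by ELISA 24 hours later. Bidirectional curve fitting relative to DMSO baseline; cytotoxicity tracked in parallel cultures by SRB total protein staining.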

[17] = BSK_hDFCGF_Proliferation: Cell Proliferation Assessment in the BioMAP Diversity Plus: hDFCGF Assay (AID 2283059); settings: primary human foreskin fibroblasts;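 note: curves fitted for both rise and fall of signal versus DMSO baseline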
Procedure, shortened: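 Total protein read at 560 nm after 0.1% SRB staining of TCA-fixed human skin fibroblasts, […]. Activity is fitted in both directions relative to DMSO as baseline.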

[18] = read-out: Macrophage colony-stimulating factor (MCSF), CSF1 (gene 1435); assay: BSK_hDFCGF_MCSF: BioMAP Diversity Plus: hDFCGF Assay for Macrophage colony-stimulating factor (MCSF) Biomarker Activity (AID 2283060); settings: primary human foreskin fibroblasts; actives raise or lower the signal
Procedure, shortened: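 Human foreskin fibroblast primary cultures; M-CSF measured by ELISA 24 hours after chemical dosing. Bidirectional fitting relative to DMSO, with overt cytotoxicity tracked by parallel SRB total-protein staining (0.1% SRB, 10% TCA fixation, 560 nm).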

[19] = BSK_hDFCGF_SRB: Viability Assessment in the BioMAP Diversity Plus: hDFCGF Assay (AID 2283061); settings: primary human foreskin fibroblasts;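 note: cells exposed to compound for 24 h before the read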
Procedure, shortened: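 Human foreskin fibroblasts in 96-well plates were treated 24 h. Total protein was measured by 0.1% SRB staining after 10% TCA fixation, read at 560 nm. Data were fitted bidirectionally against DMSO.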

Measured: AC50

O=C1OC(=O)C2C3C=CC(C3)C12 (centres undefined)
inactive: all assays above

C1N2CN3CN1CN(C2)C3
inactive: all assays above

CC/C(=C\C(=N/O)C(N)=O)C(C)[N+](=O)[O-] (centres undefined)
active: [1] 22.3 µM
inactive: all other assays above

Nc1nc2ncc(CNc3ccc(C(=O)N[C@@H](CCC(=O)O)C(=O)O)cc3)nc2c(=O)[nH]1
inactive: all assays above

CCN(C(=O)c1cc(C)cc(OC[C@H](C)Nc2ccncc2)c1)C(C)C
inactive: all assays above

CCOC(=O)COc1ccc2c(c1)CC(NCC(O)c1cccc(Cl)c1)CC2 (centres undefined)
active: [5] 27.2 µM | [11] 26.3 µM | [14] 30.6 µM | [15] 33.4 µM | [16] 32.1 µM | [17] 9.71 µM | [18] 14.6 µM | [19] 26.9 µM
inactive: all other assays above

CC(C)c1cccc(C(C)C)c1N1C(=O)c2ccc(O)cc2C1=O
inactive: [4] | [6] | [9] | [10] | [14] | [15] | [16]
active: [1] 14.1 µM | [2] 32 µM | [3] 36.3 µM | [5] 20 µM | [7] 26.1 µM | [8] 20 µM | [11] 27.9 µM | [12] 20 µM | [13] 16.9 µM | [17] 9.91 µM | [18] 14.7 µM | [19] 14.9 µM

CCOC(=O)c1ccc(C2CCC(NC[C@H](O)COc3ccc(O)c(NS(C)(=O)=O)c3)CC2)cc1 (some centres undefined)
inactive: [4] | [6] | [7] | [10] | [12]
active: [1] 30.8 µM | [2] 24.2 µM | [3] 11.2 µM | [5] 26.9 µM | [8] 15.7 µM | [9] 18.7 µM | [11] 21.8 µM | [13] 18.7 µM | [14] 13.4 µM | [15] 6.27 µM | [16] 27.2 µM | [17] 1.75 µM | [18] 10.2 µM | [19] 5.64 µM

CCCCC(CC)COC(=O)c1ccc(C(=O)OCC(CC)CCCC)cc1 (centres undefined)
inactive: all assays above

CC(C)CCCCCCOC(=O)c1ccc(C(=O)OCCCCCCC(C)C)c(C(=O)OCCCCCCC(C)C)c1
inactive: all assays above

CNS(=O)(=O)c1cc(C(=O)N2CCC(CCN3C4CCC3CC(n3c(C)nc5ccccc53)C4)(c3cccc(F)c3)CC2)c(Cl)cc1F (centres undefined)
active: [1] 28.5 µM | [3] 5.4 µM | [5] 13.5 µM | [13] 6.7 µM | [14] 20 µM | [17] 11.5 µM | [19] 24.8 µM
inactive: all other assays above

Clc1nc(Cl)c(Cl)c(Cl)c1Cl
inactive: all assays above

O=C(O)CCN(C1(C(=O)NO)CCCC1)S(=O)(=O)c1ccc(Oc2ccc(F)cc2)cc1
inactive: all assays above

Cc1[nH]cnc1C[C@H]1CCc2c(C)c3ccccc3n2C1=O
active: [3] 18.5 µM | [5] 26.4 µM | [12] 22 µM | [14] 19.2 µM | [17] 21.9 µM
inactive: all other assays above

O=C(O)CC(O)C(=O)O (centres undefined)
inactive: all assays above

CCCN(C1CCN(C(=O)C2CCNCC2)CC1)[C@@H]1CCc2ccc(OC)cc2C1
active: [3] 35 µM
inactive: all other assays above

CCc1cc(SCc2sc(-c3ccc(C(F)(F)F)cc3)nc2CN2CCN(c3ccc(OC)cc3)CC2)ccc1OCC(=O)O
inactive: [10]
active: [1] 18.7 µM | [2] 36.1 µM | [3] 31.7 µM | [4] 37.4 µM | [5] 15.8 µM | [6] 39.1 µM | [7] 31.9 µM | [8] 30.1 µM | [9] 35.1 µM | [11] 2.18 µM | [12] 15.3 µM | [13] 33 µM | [14] 3.97 µM | [15] 1.94 µM | [16] 5.15 µM | [17] 1.68 µM | [18] 3.28 µM | [19] 2 µM

Cc1c(-c2cccnc2)c2ccccc2n1CCCCC(=O)O
active: [1] 3.97 µM
inactive: all other assays above

CCCCCCCCO
inactive: all assays above

COc1ccc2sc(C(=O)Nc3nnn[nH]3)c(OC(C)C)c2c1
active: [1] 13.3 µM | [2] 19.9 µM | [4] 15.8 µM | [5] 11.1 µM | [7] 19.9 µM | [8] 15.5 µM | [9] 8.49 µM | [10] 7.08 µM | [11] 13.6 µM | [12] 13 µM | [14] 5.42 µM | [15] 8.61 µM | [16] 20.5 µM | [17] 12.1 µM | [18] 11.4 µM | [19] 10.3 µM
inactive: [3] | [6] | [13]

CC(C)CCCCCCCOC(=O)CCCCC(=O)OCCCCCCCC(C)C
inactive: all assays above

COc1cccc(-c2ccc(/C=C\CN3CCCCCC3)cc2Cl)c1
active: [1] 29.5 µM | [2] 29.4 µM | [3] 4.74 µM | [5] 29.8 µM | [7] 32 µM | [8] 25 µM | [11] 27.3 µM | [12] 25.9 µM | [14] 12.1 µM | [15] 32.2 µM | [16] 34.1 µM | [17] 3.59 µM | [18] 22.4 µM | [19] 27.2 µM
inactive: [4] | [6] | [9] | [10] | [13]

COc1ccc(/C=C/S(=O)(=O)NC(=O)c2ccc(C)cc2Cl)cc1
active: [5] 18.9 µM | [17] 13.6 µM
inactive: all other assays above

CCOc1cccc(-n2cc(C(=O)N3CCN(c4cc(C(=O)O)c5ccccc5c4)CC3)nc2-c2ccc(C)cc2)c1
inactive: [3] | [7] | [8] | [9] | [10]
active: [1] 27 µM | [2] 19.2 µM | [4] 34.5 µM | [5] 30.4 µM | [6] 19.2 µM | [11] 10.4 µM | [12] 31.1 µM | [13] 19.2 µM | [14] 4.99 µM | [15] 5.21 µM | [16] 14.2 µM | [17] 10.2 µM | [18] 7.68 µM | [19] 6.49 µM

C[C@](N)(Cc1ccc(O)c(O)c1)C(=O)O
active: [11] 23.2 µM | [17] 12.5 µM | [18] 26.6 µM
inactive: all other assays above

CCOC(=O)CC(CC(=O)OCC)(OC(C)=O)C(=O)OCC
inactive: all assays above

From PubChem BioAssay (EPA / NIEHS)
